# Test results from publication PMC4336329 (PLoS ONE, 2015).
# The whole screen tested about 310,000 compounds, of which about 14,000 (4.5%) showed an effect of 50% or more. The effect is printed as a negative number. This is one part of a sample in which strong results are shown more often than they occur.
# Target: human ether-à-go-go-related gene (hERG) potassium channel (human, UniProt Q12809)
# Experiment: primary screen, population patch clamp on CHO cells stably expressing hERG; higher = less effect of the substance
# 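Note: peak tail current of the secondary pulse compared with the same well before compound.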
# Chain of human ether-à-go-go-related gene (hERG) potassium channel (Q12809 whole entry, looked up): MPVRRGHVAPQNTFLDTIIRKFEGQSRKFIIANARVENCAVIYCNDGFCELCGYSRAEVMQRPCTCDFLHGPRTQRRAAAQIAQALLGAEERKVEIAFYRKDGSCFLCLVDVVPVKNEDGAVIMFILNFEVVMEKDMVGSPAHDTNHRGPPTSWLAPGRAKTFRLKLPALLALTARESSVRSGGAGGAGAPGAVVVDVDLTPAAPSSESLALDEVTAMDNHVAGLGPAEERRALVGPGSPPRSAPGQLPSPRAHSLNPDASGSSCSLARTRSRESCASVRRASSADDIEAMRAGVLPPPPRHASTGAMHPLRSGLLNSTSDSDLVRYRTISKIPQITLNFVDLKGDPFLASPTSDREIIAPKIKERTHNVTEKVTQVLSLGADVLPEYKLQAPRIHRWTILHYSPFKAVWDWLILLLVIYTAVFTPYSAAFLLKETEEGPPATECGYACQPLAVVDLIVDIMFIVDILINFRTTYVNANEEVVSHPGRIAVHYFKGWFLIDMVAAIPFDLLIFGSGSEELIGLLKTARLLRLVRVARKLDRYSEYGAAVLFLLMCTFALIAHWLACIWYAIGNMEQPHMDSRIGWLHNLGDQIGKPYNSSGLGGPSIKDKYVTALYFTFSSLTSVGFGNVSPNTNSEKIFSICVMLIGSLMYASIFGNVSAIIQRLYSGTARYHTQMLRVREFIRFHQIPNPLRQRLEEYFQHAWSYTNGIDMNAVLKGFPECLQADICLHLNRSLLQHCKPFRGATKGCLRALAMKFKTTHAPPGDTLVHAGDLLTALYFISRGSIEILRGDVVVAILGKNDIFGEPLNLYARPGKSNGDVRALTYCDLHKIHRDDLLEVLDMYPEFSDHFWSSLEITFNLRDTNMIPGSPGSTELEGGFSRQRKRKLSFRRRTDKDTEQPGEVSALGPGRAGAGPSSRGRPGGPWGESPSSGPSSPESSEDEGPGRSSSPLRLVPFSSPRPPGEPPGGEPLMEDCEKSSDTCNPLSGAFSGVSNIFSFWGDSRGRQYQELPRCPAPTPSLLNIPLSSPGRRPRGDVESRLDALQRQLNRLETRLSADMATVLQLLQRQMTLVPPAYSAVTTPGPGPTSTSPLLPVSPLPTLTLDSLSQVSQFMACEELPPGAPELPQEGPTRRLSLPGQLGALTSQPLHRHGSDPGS
row,SMILES,"hERG current change (%, negative = inhibition) at 10uM"
1,Cl.c1ccc(CNc2nc(NCc3ccccc3)c3ccccc3n2)cc1,2.65%
2,COc1cccc(-c2cc(=O)c3cc(NC(=O)c4ccc(N(C)C)cc4)ccc3[nH]2)c1,16.2%
3,O=S(=O)(Nc1nc2ccccc2s1)c1ccc(Br)s1,-5.3%
4,Cc1ccc(-c2c(C#N)c(N)n(-c3ccccc3)c(=O)c2C#N)cc1,20.3%
5,Cc1ccc(-c2nc(C(F)(F)F)cc(=O)[nH]2)cc1,12.7%
6,CC(C)=CCCC(C)CN(C)CCc1ccccn1 (stereo not shown),-65.4%
7,C/C(=N\Nc1cc(N2CCOCC2)ncn1)c1cccc([N+](=O)[O-])c1,4.5%
8,CCOC(=O)c1nc(C)nc(Sc2n[nH]c(-c3cc(C(F)(F)F)cc(C(F)(F)F)c3)n2)c1C,-19.5%
9,Cc1ccc(C2CC(c3cccc(Br)c3)Nc3nnnn32)cc1 (stereo not shown),-7.07%
10,CC(CCC(=O)Nc1nncs1)C(=O)O (stereo not shown),-6.61%
11,CCOC(=O)C(NC(=O)CC)(Nc1ccccc1)C(F)(F)F (stereo not shown),21.9%
12,Cc1cccn2c(=O)c3cc(C(=O)NC4CCCC4)c(=N)n(CCCN4CCOCC4)c3nc12,-74.7%
13,CCCCCC(=O)N1CC2(CC(c3cccc(NC(=O)COc4ccc(Cl)cc4)c3)=NO2)C[C@@H]1C(N)=O (stereo partly shown),-77%
14,O=C(C1CC(=O)N(c2ccccc2)C1)N1CCCCCC1 (stereo not shown),13%
15,O=C(NC1CCN(C(=O)c2cccc([N+](=O)[O-])c2)CC1)c1ccccc1,-32.8%
16,CN(Cc1cccnc1)C(=O)CNC(=O)c1ccc(Cl)cc1Cl,-17.2%
17,CN(C)CCNc1nc(-c2ccccc2)c2c(c1C#N)CC(C)(C)OC2,-42.4%
18,Cc1c(C)n(CCc2ccccc2)c2ncnc(NCCCN(C)C)c12,-58%
19,CC(=O)N1CCN(C(=O)c2oc3ccccc3c2C)CC1,8.84%
20,O=[N+]([O-])c1ccc(C(O)C[n+]2ccccc2)cc1.[I-] (stereo not shown),12%
21,Cc1c(CC(=O)NCC(=O)NCC(=O)O)c(=O)oc2cc3c(cc12)CCC(C)(C)O3,12.5%
22,N/C(=N\OC(=O)c1ccc([N+](=O)[O-])cc1)c1cccnc1,-10.7%

row,SMILES,"hERG current change (%, negative = inhibition) at 10uM"
1,Cc1[nH]c(-c2ccc(F)cc2)cc1C(=O)N1CCN(c2ccccc2)CC1,-58.8%
2,NC(=O)Nc1ccc(C(=O)OCC(=O)N2CCc3ccccc3C2)cc1,5.29%
3,Cc1ccc(S(=O)(=O)N2CCN(C(=O)c3c(-c4ccccc4)noc3C)CC2)cc1C,1.83%
4,COc1ccc(N2CCN(CCCNC(=O)c3cc4sccc4n3C)CC2)cc1,-70.7%
5,O=C(O)CCC(=O)N1CCN(S(=O)(=O)c2ccc3ccccc3c2)CC1,25.6%
6,CCCC(C)NC(=O)/C=C/c1cccc([N+](=O)[O-])c1 (stereo not shown),-7.16%
7,OC1CCC(Nc2ncnc3sccc23)CC1 (stereo not shown),13.2%
8,O=C(NCc1cccnc1)C(=O)Nc1nc2ccccc2s1,3.9%
9,COc1ccc(C(=O)NC2CC(C)(C)Cc3c2cnn3-c2ccccc2)c(OC)c1 (stereo not shown),-2.5%
10,CCN(Cc1ccc2c(c1)OCO2)C(=O)CSc1nc(C)nc2sc(C)c(C)c12,-5.76%
11,CC(=O)c1ccc(OCCCCOc2ccc(C(C)=O)cc2)cc1,21.4%
12,CN(C1CCCCC1)S(=O)(=O)c1ccc2c(c1)c(=O)c(C(=O)NCCN1CCCC1)cn2C,-27.7%
13,CN(Cc1ccccc1)C(=O)CN1C(=O)NC2(CCCCCCC2)C1=O,-11.7%
14,COCCn1nnnc1CN(CCc1ccccc1)Cc1cc2cc(OC)ccc2[nH]c1=O,-47.8%
15,CC(=O)N1CCN(c2ccc([N+](=O)[O-])cc2C#N)CC1,-88%
16,Cn1ccnc1SCC(=O)c1cc2ccccc2o1,4.65%
17,COc1cc2c(cc1C1NC(=S)NC(C)=C1C(N)=O)CCCC2 (stereo not shown),9.6%
18,COc1ccc(-c2[nH]n(-c3ccc([N+](=O)[O-])cc3)c(=O)c2C=NCCN2CCNCC2)cc1,-4.9%
19,C=C[C@@]1(C)CC(=O)[C@]2(O)[C@@]3(C)[C@@H](O)CCC(C)(C)[C@@H]3[C@H](OC(C)=O)[C@H](O)[C@@]2(C)O1,7.62%
20,Cc1nnc(SCC(=O)NNC(=O)CC#N)[nH]c1=O,-7.01%
21,CCOc1ccccc1NC(=O)CCC(=O)Nc1ccc2nc(N3CCN(C)CC3)cc(C)c2c1,3.51%
22,Cc1cc(N2CCN(C)CC2)nc2ccc(NC(=O)CCC(=O)NCCC(C)C)cc12,13.8%

row,SMILES,"hERG current change (%, negative = inhibition) at 10uM"
1,CC(C)CN(CCNC(=O)CC1Oc2ccccc2NC1=O)CC(C)C (stereo not shown),-27.7%
2,COc1ccc(-c2c[n+](CC(=O)c3cccs3)c3n2CCC3)cc1.[Br-],10.4%
3,CC(C)CN1CCC(=O)N(CCOc2ccccc2)CC1,13.1%
4,CCOc1cccc(=O)c2c(C)n(-c3ccc(C(=O)O)cc3)c(C)c12,32%
5,Cc1cc(NC(=O)NC(=O)c2ccccc2F)no1,13.7%
6,OCC1(Cc2ccccc2)CCN(Cc2cnc(-c3cccc4ccccc34)nc2)CC1,10.8%
7,CCOC(=O)C1CCN(S(=O)(=O)c2ccc3c(c2)N(C(C)=O)CCO3)CC1,-67.2%
8,CCc1ccccc1NC1=NCC(=O)N1Cc1ccccc1,4.53%
9,Cc1ccc(S(=O)(=O)Nc2cc(C(=O)N3CCC4(CC3)OCCO4)ccc2N2CCCCC2)cc1,-51.3%
10,Cc1cc(N(C)C)c(C#N)c(N2CCCCC2)n1,-4.92%
11,O=C1OC(/C=C/c2ccc(Cl)cc2)=NC/1=C/c1ccco1,2.78%
12,Cc1ccc(SCC(=O)NCCCN2CCOCC2)cc1,15%
13,O=C(NC1CCN(Cc2ccccc2)CC1)c1cccc(Br)c1,-63.8%
14,O=C1Nc2ccc(Br)cc2C1(O)Cc1ccncc1 (stereo not shown),-2.45%
15,Cc1ccc(N2C(=O)CC(=O)NC2=O)c(C)c1,17.2%
16,COc1ccc(-c2cc(=Nc3ccc(C(=O)O)cc3)c3cc(C)ccc3o2)cc1,12.7%
17,CC1CC(C)CN(Cc2nc(N)nc(Nc3ccc4ccccc4c3)n2)C1 (stereo not shown),-79%
18,CC1CCN(c2nc(-c3cccnc3)nc3scc(-c4ccccc4)c23)CC1,15.4%
19,CCOc1ccccc1C(=O)Nc1nnc(C(C)C)s1,-1.92%
20,Cn1c(NC(=O)C[n+]2cc(-c3ccc(Cl)cc3)n3c2CCC3)cc(=O)n(C)c1=O.[Cl-],11.3%
21,COc1ccc(N(C(=O)c2ccco2)S(=O)(=O)c2cc(OC)ccc2OC)cc1,-19.3%
22,CC1CN(C(C)C)C(C)CC1OC(=O)c1ccccc1 (stereo not shown),15.7%

row,SMILES,"hERG current change (%, negative = inhibition) at 10uM"
1,CCOc1ccc(CN2CCN(Cc3ccc4cc(F)ccc4n3)CC2CCO)cc1 (stereo not shown),-75.7%
2,COc1ccc(C(=O)N(c2ccc(C)cc2)C2C=CS(=O)(=O)C2)cc1OC (stereo not shown),9.79%
3,CC(C)Cc1ccc(CN2CCCC(NC(=O)c3cccc(-n4cnnc4)c3)C2)cc1 (stereo not shown),-81%
4,OCC1(CCOc2ccccc2)CCN(Cc2cccn2-c2ncccn2)CC1,-82.2%
5,Cc1ccc(NC(=O)c2sc3ccccc3c2Cl)nc1,8.87%
6,O=C(CN1CCc2ccccc2C1)Nc1ccccc1N1CCCCCC1.O=C(O)C(=O)O,-5.79%
7,CC(C)n1cc([C@@H]2C[C@H]3CN(Cc4cccc(Cl)c4)C(=O)[C@]34CCCN24)cn1,-33.7%
8,Cc1c(C(=O)NCc2ccccc2)cnn1-c1ccccc1,-2.6%
9,C=CCNC(=O)c1cc(-c2ccncc2)nc2c(C)cc(C)cc12,-43.5%
10,COc1cccc(CN2CCC(n3nccc3NC(=O)CCCc3ccccc3)CC2)c1O,-75.9%
11,CCN(CC)CCNC(=O)c1ccc(NC(=O)C2CCN(c3ncnc4sc(C)c(C)c34)CC2)cc1,-29.8%
12,O=C(COC(=O)C1CCN(C(=O)c2ccc(Cl)cc2)CC1)NC1CCS(=O)(=O)C1 (stereo not shown),26.9%
13,Cc1ccc(C(=O)N/C(=C\c2cccs2)C(=O)NCc2ccncc2)cc1,-52.9%
14,COC(=O)c1[nH]c2cc(OC)ccc2c1NC(=O)CCN1CCCCC1,-20.5%
15,Cc1ccsc1-c1nc(CN2CCN(C)C(=O)[C@@H]2C)c(C)o1,-52.5%
16,Cc1cc(=O)oc2cc(OCCSCCN3CCCCC3)ccc12,-16.5%
17,COc1ccc(C(=O)C2CCCN(Cc3ccc(Sc4nncn4C)o3)C2)cc1F (stereo not shown),-15.4%
18,Br.Cc1nc2ncccn2c1-c1csc(Nc2ccc(S(N)(=O)=O)cc2)n1,0.703%
19,CC(=C/c1ccco1)/C=N/NC(=O)Cc1cccn1C,-6.63%
20,O=C(Nc1ccc(-c2cccc(F)c2)cc1)C1CCCN(Cc2ccccn2)C1 (stereo not shown),-42.3%
21,Cc1cnc(C(=O)OCC(=O)N=c2sccn2Cc2ccccc2Cl)cn1,10.1%
22,CCN(CC)CCCn1c(=S)[nH]c2cc(OC)c(OC)cc2c1=O,-2.6%
